Screens deposited in PubChem BioAssay by National Center for Advancing Translational Sciences (NCATS).
BAZ2B inh – blocks human BAZ2B; Q9UIF8; AlphaScreen BAZ2B-H3K14Ac peptide displacement; Potency, µM (series often up to 114 µM), inactives show at the top dose activity change, negative = inhibition, actives largely listed as inhibitors; 4.4% of 360,000 active; AID 504333; also: % is scaled to controls: 0 for no effect and ±100 for the full control effect; nearly all actives have a fitted effect of over 60% in size
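BAZ2B 50 nM plus b-H3(5-23)K14Ac 50 nM, PBS pH 7.4/0.01% Tween-20, 30 min RT; compound added (max 110 uM), 30 min RT; streptavidin donor/Ni-chelate acceptor beads 10 ug/mL final, 20 min dark; AlphaScreen read.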
PLK1 PBD inh – PLK1 (human) polo-box domain binding inhibition | AID 720504 | Potency, µM, for the others: max response, negative = inhibition, actives largely listed as inhibitors | P53350 | Plk1 PBD binding of FITC phosphopeptide, fluorescence polarization | 2.8% of 360,000 active; also: series mostly up to about 57 µM; % is scaled to controls: 0 for no effect and ±100 for the full control effect; nearly all actives have a fitted effect of over 65% in size
Target sequence (P53350 whole entry, looked up, the tested form may be a part): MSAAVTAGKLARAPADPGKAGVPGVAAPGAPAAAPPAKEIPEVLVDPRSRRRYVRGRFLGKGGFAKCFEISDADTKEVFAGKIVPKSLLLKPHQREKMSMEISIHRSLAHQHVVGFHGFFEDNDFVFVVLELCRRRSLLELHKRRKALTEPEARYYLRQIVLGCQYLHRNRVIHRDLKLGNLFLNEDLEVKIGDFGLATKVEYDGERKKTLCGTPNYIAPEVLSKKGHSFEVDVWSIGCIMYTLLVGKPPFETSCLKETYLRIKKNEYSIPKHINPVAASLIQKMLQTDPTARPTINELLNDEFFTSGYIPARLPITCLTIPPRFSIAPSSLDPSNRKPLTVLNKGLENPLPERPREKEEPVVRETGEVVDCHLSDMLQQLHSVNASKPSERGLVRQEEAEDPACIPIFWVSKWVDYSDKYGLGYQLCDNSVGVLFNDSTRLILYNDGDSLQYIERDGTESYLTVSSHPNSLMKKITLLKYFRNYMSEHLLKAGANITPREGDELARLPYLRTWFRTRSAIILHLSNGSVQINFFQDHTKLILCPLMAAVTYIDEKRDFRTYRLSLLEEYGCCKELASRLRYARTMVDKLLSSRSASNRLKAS
G9a inh – blocks human histone lysine methyltransferase G9a. 8.8% of 350,000 active. Potency, µM (doses to about 102 µM), without a hit: at the highest dose activity, negative = inhibition, hits mostly inhibitors. Q96KQ7. G9a H3K9 monomethylation, AlphaScreen, 2 h; also: % is scaled to controls: 0 for no effect and ±100 for the full control effect; nearly all actives have a fitted effect of over 75% in size
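Readings reflect AlphaScreen signal from monomethyl-H3K9 antibody detection. HMT at 20 nM; substrate b-H3K9 500 nM; cofactor SAM 20 uM; 2 h RT reaction; compounds tested as titrations in qHTS with 15 min preincubation.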
JMJD2A Tudor – inhibitors of human JMJD2A Tudor domain | O75164 | AlphaScreen JMJD2A-Tudor / H3K4me3 peptide binding | Potency, µM (series often up to 114 µM), without a hit: at the highest dose activity change, negative = inhibition, actives largely listed as inhibitors | 4.4% of 390,000 active | AID 504339; also: % is scaled to controls: 0 for no effect and ±100 for the full control effect; nearly all actives have a fitted effect of over 50% in size
HP1b chromo inh – inhibitors of HP1-beta chromodomain binding to methylated histone tails; P83916; AlphaScreen HP1-beta / biotin-H3K9me3 peptide binding; Potency, µM (top dose mostly 114 µM), without a hit: at the highest dose activity change, negative = inhibition, hits mostly inhibitors; 0.56% of 390,000 active; AID 540317; also: nearly all actives have a fitted effect of over 70% in size
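HP1-beta protein (50 nM final) preincubated 30 min at room temperature with biotinylated H3(1-18)K9me3 peptide (50 nM) in PBS pH 7.4, 0.01% Tween-20, then compound added for 30 min. AlphaScreen streptavidin donor/nickel chelate acceptor beads (10 ug/mL final), 30 min dark, luminescence read.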
Sfp inh – Sfp phosphopantetheinyl transferase inhibition; 3.5% of 310,000 active; AID 1490; Potency, µM, without a hit: largest response in the series, negative = inhibition, usual class: inhibitors; Biochemical Sfp PPTase activity, qHTS;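 also: the enzyme is Sfp with the accession as filed and its product quenches rhodamine fluorescence; 0% = enzyme reaction without inhibitor and -100% = no enzyme wells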
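With Hepes-Na pH 7.6 buffer containing 10 mM MgCl2, Sfp (15 nM) modified BHQ-2-YbbR (12.5 uM) using rhodamine-CoA (5 uM). Two reads 30 minutes apart at 525/598 nm yielded each well's rate.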
The depositor's hits bear a star; [ ] = another dose, or the depositor's remark. An excerpt weighted towards active compounds, which were near 12% of everything screened. Calls follow the shape of the dose curve; as a rule, active = well fitted curve in the direction sought with a large enough effect; inconclusive = small, poorly fitted or top-dose-only effect, or another doubt; inactive = no such curve, though single readings can be large; an effect the other way counts as inactive or inconclusive. Potency is read from the fitted curve at half-maximal effect.

Screening Cc1c(C(=O)N2CCCCC2)c(S(=O)(=O)Nc2cccc(Br)c2)c(C)n1C returned BAZ2B inh -35.3%, PLK1 PBD inh -5.4%, G9a inh 2.5%[59 µM], JMJD2A Tudor -27.5%, HP1b chromo inh 22.8% and Sfp inh 4.4%.
For O=C(N/N=C\c1cc([N+](=O)[O-])ccc1N1CCOCC1)c1ccccn1 the results were BAZ2B inh -17.6%, PLK1 PBD inh -0.7%, G9a inh inconclusive, JMJD2A Tudor -16.1%, HP1b chromo inh 20.9% and Sfp inh 44.7µM*.
`O=C(COc1ccc2ccccc2c1)N[C@@H](C(=O)O)c1ccc(O)cc1` gave BAZ2B inh -6.7%, PLK1 PBD inh 2.6%, G9a inh -29.0%[2.33 µM], JMJD2A Tudor -4.2%, HP1b chromo inh 50.1% and Sfp inh -10.8%.
`Cc1c(CCC(=O)O)c(=O)oc2c(C)c3occ(-c4ccc(Br)cc4)c3cc12` gave BAZ2B inh 56.2µM*, PLK1 PBD inh 26.7µM*, G9a inh 44.7µM*, JMJD2A Tudor inconclusive, HP1b chromo inh inconclusive and Sfp inh -20.9%.
c1cc(N2CCOCC2)ccc1-c1ccc2nncn2c1 was read as PLK1 PBD inh -5.4%.
C=CCN1C(=O)/C(=C/c2ccsc2)SC1=S was read as BAZ2B inh -14.6%, PLK1 PBD inh -1.7%, G9a inh -44.6%, JMJD2A Tudor -21.8%, HP1b chromo inh 14.4% and Sfp inh -2.8%.
`O=C(CN1C(=O)NC2(CCCCC2)C1=O)N1CCN(S(=O)(=O)c2ccc(Cl)s2)CC1` gave BAZ2B inh 11.7%, PLK1 PBD inh -0.4%, G9a inh 17.8µM*, JMJD2A Tudor -21.9% and HP1b chromo inh -6.2%.
Screening CN(C)c1ccc(C(CNC(=O)c2ccccc2F)c2c[nH]c3ccccc23)cc1 (centres undefined) returned BAZ2B inh inconclusive, PLK1 PBD inh -23.0%, G9a inh inconclusive, JMJD2A Tudor inconclusive, HP1b chromo inh 13.5% and Sfp inh 6.5%.
Cc1nc2sc3c(c2c(=O)o1)CC(C)(C)OC3 was read as BAZ2B inh 7.4%, PLK1 PBD inh -13.4%, G9a inh 3.3%[12.7 µM], JMJD2A Tudor 1.5%, HP1b chromo inh 24.0% and Sfp inh -6.7%.
Screening O=C1OC(c2ccccc2)/C(=C(/O)c2ccccc2)C1=O (centres undefined) returned BAZ2B inh 0.4%, PLK1 PBD inh -2.9%, G9a inh -8.0%[12.7 µM], JMJD2A Tudor 35.5µM*, HP1b chromo inh -0.2% and Sfp inh -9.9%.
Screening CCCCCCCCCCCCCCCCCC[N+](C)(C)CCC[Si](OC)(OC)OC returned G9a inh 30.3%[59 µM] and Sfp inh 13.7%.
OC(CNCC1(N2CCCCC2)CCCCC1)COc1ccc(Cl)cc1Cl (centres undefined) was read as BAZ2B inh -30.9%, PLK1 PBD inh -7.0%, G9a inh 50.1µM*, JMJD2A Tudor 2.82µM*, HP1b chromo inh inconclusive and Sfp inh -5.3%.
CC(=O)Nc1cccc(C(=O)NC(C)c2ccc(-n3ccnc3)cc2)c1 (centres undefined) was read as BAZ2B inh inconclusive, PLK1 PBD inh -4.5%, G9a inh 44.7µM*, JMJD2A Tudor -14.0%, HP1b chromo inh 11.3% and Sfp inh 7.3%.
For COC(=O)N1[C@H](C)C=C[C@]1(Cc1ccccc1)C(=O)NCc1ccc(N(C)C)cc1 the results were Sfp inh -0.9%.
CC1(C)Cc2c(ccc3ccccc23)C(=O)N1 was read as BAZ2B inh 3.5%, PLK1 PBD inh -9.0%, G9a inh -1.0%[12.7 µM], JMJD2A Tudor -1.4%, HP1b chromo inh 44.6% and Sfp inh 7.3%.
For COc1cccc(CNC(=O)CCCn2nc(C)n3c(cc4sccc43)c2=O)c1 the results were BAZ2B inh -5.4%, PLK1 PBD inh inconclusive, G9a inh 0.9%, JMJD2A Tudor inconclusive, HP1b chromo inh 22.5% and Sfp inh 11.0%.
